Source: PubChem BioAssay (Tox21)
“And” between values parts separate entries of the source, which are not always exact repeats. Equal entries are not always repeated. Inconclusive results are not listed. Where a call stands in place of a potency, no number is given. Some compounds were tested as several samples or in several runs, with calls that do not always agree. The source made the active and inactive calls. Unless noted, calls follow the shape of the dose curve; as a rule, active = well fitted curve in the direction sought with a large enough effect in the repeat runs; inconclusive = weak or mixed curves; inactive = no such curve, though single readings can be large; an effect the other way counts as inactive or inconclusive.

What was measured:
[1] = qHTS assay to identify small molecule agonists of the progesterone receptor (PR) signaling pathway - cell viability counter screen (AID 1346799; calls by dose curve; also: nearly all actives have a fitted effect of over 45% in size; also: potency is read from the fitted curve at half-maximal effect)
Method in brief: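 Cytotoxicity in PR-bla HEK293T cells: 16 h compound, 37C; CellTiter-Glo added post-FRET read; luminescence after 30 min RT.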

[2] = qHTS assay to identify small molecule antagonists of the TGF-beta/Smad signaling pathway - cell viability counter screen (AID 1346824); also: nearly all actives have a fitted effect of over 50% in size
Method in brief: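 SBE-bla HEK 293T cells were plated overnight at 37 C, then given compounds in DMSO plus TGF-beta1 (added as 0.25 ng/mL solution) for 5 hr. After the bla read, CellTiter-Glo was added to the same wells and luminescence read after 30 min at room temperature.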

[3] = qHTS assay to identify small molecule agonists of the TGF-beta/Smad signaling pathway - cell viability counter screen (AID 1346829); also: top concentration of the series differs between compounds; nearly all actives have a fitted effect of over 45% in size
Method in brief: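 CellTiter-Glo luminescence readout; SBE-bla HEK 293T cells, overnight plating, compound 5 hr at 37 C/5% CO2, then bla substrate 2 hr RT, then CellTiter-Glo 30 min RT.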

[4] = qHTS assay to identify small molecule agonists of the TGF-beta/Smad signaling pathway (AID 1346859; active = well fitted activation curve with a large enough effect in the signal ratio in the repeat runs, not every such curve was filed as active; the % refers to the signal ratio; also: series mostly up to about 77 µM)
Method in brief: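 Stable Smad binding element-beta-lactamase HEK 293T cells; 5 hr compound exposure at 37 C under 5% CO2; 2 hr room-temperature substrate step; fluorescence excited at 405 nm, collected at 460 nm and 530 nm.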

[5] = target: Thyrotropin-releasing hormone receptor (Homo sapiens) (UniProt P34981); test: qHTS assay to identify small molecule antagonists of the thyrotropin-releasing hormone receptor (TRHR) signaling pathway (AID 1346877; active = well fitted inhibition curve with a large enough effect in the repeat runs, not every such curve was filed as active; also: series mostly up to about 51 µM)
Sequence of Thyrotropin-releasing hormone receptor (Homo sapiens) (P34981 whole entry, looked up): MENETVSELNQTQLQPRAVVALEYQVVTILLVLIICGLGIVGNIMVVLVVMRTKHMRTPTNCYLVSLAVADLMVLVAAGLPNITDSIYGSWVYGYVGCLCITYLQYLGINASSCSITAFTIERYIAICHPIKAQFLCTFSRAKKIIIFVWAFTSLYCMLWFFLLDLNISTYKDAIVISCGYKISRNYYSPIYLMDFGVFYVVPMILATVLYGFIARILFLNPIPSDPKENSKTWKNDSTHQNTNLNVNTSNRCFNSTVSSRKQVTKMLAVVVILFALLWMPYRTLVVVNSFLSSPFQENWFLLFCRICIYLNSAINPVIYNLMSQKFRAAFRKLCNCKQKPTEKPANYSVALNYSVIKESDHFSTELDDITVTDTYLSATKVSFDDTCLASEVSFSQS
Method in brief: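 In this cell-based calcium flux format, HEK293 cells expressing TRHR received test compound for 5 min before the agonist TRH (1 nM final). Dye loading lasted 2 h at 37 °C.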

[6] = target: Thyrotropin-releasing hormone receptor (Homo sapiens) (UniProt P34981); test: qHTS assay to identify small molecule agonists of the thyrotropin-releasing hormone receptor (TRHR) signaling pathway (AID 1346891; calls by dose curve; also: series mostly up to about 58 µM)
Method in brief: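 In 1536-format, 1500 TRHR-Hek293 cells per well grew 18 h, took up calcium dye for 2 h at 37 °C, received compound, and were read kinetically; 15-point titrations, triplicates.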

[7] = Human pregnane X receptor (PXR) small molecule agonists, qHTS cell viability counter screen (AID 1346977); also: nearly all actives have a fitted effect of over 50% in size; also: potency is read from the fitted curve at half-maximal effect
Method in brief: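 Readout is CellTiter-Fluor fluorescence from PXR-Luc HepG2 cells. Plated cells rested 5hr, then were treated with compounds for 24hr at 37C and 5% CO2, with reagent present during the last hour.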

[8] = Caspase-3/7 induction in HepG2 cells by small molecules, qHTS assay (AID 1346978); also: nearly all actives have a fitted effect of over 15% in size; also: potency is read from the fitted curve at half-maximal effect
Method in brief: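 Wild-type HepG2 cells (2,000/well) were settled 5 h at 37 C, 5% CO2, then exposed to compounds in DMSO for 17 h. Caspase-3/7 activity was read by luminescence 30 min after adding Caspase-Glo 3/7 reagent at room temperature.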

[9] = Caspase-3/7 induction in CHO-K1 cells by small molecules, qHTS cell viability counter screen (AID 1346979); also: nearly all actives have a fitted effect of over 35% in size; also: potency is read from the fitted curve at half-maximal effect
Method in brief: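 To flag cytotoxic compounds, treated CHO-K1 wild-type cells were given CellTiter-Fluor at 16hr and read fluorescently after 1hr at 37C; the caspase-3/7 luminescence was measured in these same wells.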

[10] = Caspase-3/7 induction in CHO-K1 cells by small molecules, qHTS assay (AID 1346980); also: nearly all actives have a fitted effect of over 15% in size
Method in brief: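 Wild-type cells were seeded at 1,500 per well and settled 5 hr at 37 C, 5% CO2, then exposed to DMSO-dissolved compounds for 17 hr. Caspase-Glo 3/7 reagent was added, and luminescence was read after 30min at room temperature.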

Nc1ccc(-c2ccc(N)c(Cl)c2)cc1Cl
Potency [1]: inactive | Potency [2]: inactive | Potency [3]: inactive | Potency [4]: inactive | Potency [5]: inactive | Potency [6]: inactive | Potency [7]: 3.98 µM (active) and 54.5 µM (active) | Potency [8]: 13.8 µM (active) | Potency [9]: 68.9 µM (active) and 1.43 µM (active) and 48.6 µM (active) | Potency [10]: inactive

C[C@]12CCC(=O)C=C1CC[C@@H]1[C@@H]2CC[C@]2(C)C(=O)CC[C@@H]12
Potency [1]: inactive and 61.1 µM (active) | Potency [2]: inactive | Potency [3]: inactive | Potency [4]: inactive | Potency [5]: inactive | Potency [6]: inactive | Potency [7]: inactive | Potency [8]: inactive | Potency [10]: inactive

COP(=O)(OC)OC=C(Cl)Cl
Potency [1]: inactive | Potency [2]: inactive | Potency [3]: inactive | Potency [4]: inactive | Potency [5]: inactive | Potency [6]: inactive | Potency [7]: inactive | Potency [8]: inactive | Potency [10]: inactive

CCCCn1cc[n+](C)c1
Potency [1]: inactive | Potency [2]: inactive | Potency [3]: inactive | Potency [4]: inactive | Potency [7]: inactive | Potency [8]: inactive | Potency [9]: inactive | Potency [10]: inactive

Nc1ccc(-c2ccc(N)cc2)cc1
Potency [1]: inactive | Potency [2]: inactive | Potency [3]: inactive | Potency [4]: inactive | Potency [5]: inactive | Potency [6]: inactive | Potency [7]: inactive | Potency [8]: inactive | Potency [9]: inactive | Potency [10]: inactive

Cc1cc(Cl)ccc1N
Potency [1]: inactive | Potency [2]: inactive | Potency [3]: inactive | Potency [4]: inactive | Potency [5]: inactive | Potency [6]: inactive | Potency [7]: inactive | Potency [8]: inactive | Potency [9]: inactive | Potency [10]: inactive

O=c1nc(O)n(Cl)c(=O)n1Cl
Potency [1]: inactive | Potency [2]: inactive | Potency [3]: inactive | Potency [4]: inactive | Potency [5]: inactive | Potency [6]: inactive | Potency [7]: inactive | Potency [8]: inactive | Potency [10]: inactive

O=S(=O)(O)O
Potency [1]: inactive | Potency [2]: inactive | Potency [3]: inactive | Potency [4]: inactive | Potency [7]: inactive | Potency [8]: inactive | Potency [9]: inactive | Potency [10]: inactive

CC(Cl)(Cl)C(=O)O
Potency [1]: inactive | Potency [2]: inactive | Potency [3]: inactive | Potency [4]: inactive | Potency [7]: inactive | Potency [8]: inactive | Potency [9]: inactive | Potency [10]: inactive

CCNc1nc(Cl)nc(NCC)n1
Potency [1]: inactive | Potency [2]: inactive | Potency [3]: inactive | Potency [4]: inactive | Potency [5]: inactive | Potency [6]: inactive | Potency [7]: inactive | Potency [8]: inactive | Potency [9]: inactive | Potency [10]: inactive

O=C(O)C(Cl)(Cl)Cl
Potency [1]: inactive | Potency [2]: inactive | Potency [3]: inactive | Potency [4]: inactive | Potency [5]: inactive | Potency [6]: inactive | Potency [7]: inactive | Potency [8]: inactive | Potency [10]: inactive

CCCC[n+]1cccc(C)c1
Potency [1]: inactive | Potency [2]: inactive | Potency [3]: inactive | Potency [4]: inactive | Potency [5]: inactive | Potency [6]: inactive | Potency [7]: inactive | Potency [8]: inactive | Potency [10]: inactive

O=[N+]([O-])O
Potency [1]: inactive | Potency [2]: inactive | outcome [2]: inactive | Potency [3]: inactive | Potency [4]: inactive | Potency [7]: inactive | Potency [8]: inactive | Potency [10]: inactive

C=CCOC(Cn1ccnc1)c1ccc(Cl)cc1Cl (stereo not given)
Potency [1]: 27.4 µM (active) and 21.7 µM (active) and 18.8 µM (active) | Potency [2]: inactive | Potency [3]: inactive | Potency [4]: inactive | Potency [5]: inactive | Potency [6]: inactive | Potency [7]: 48.6 µM (active) | Potency [8]: inactive | Potency [10]: inactive

O=C(O)CC(O)(CC(=O)O)C(=O)O
Potency [1]: inactive | Potency [2]: inactive | Potency [3]: inactive | Potency [4]: inactive | Potency [5]: inactive | Potency [6]: inactive | Potency [7]: inactive | Potency [8]: inactive | Potency [10]: inactive

COCC(=O)N(c1c(C)cccc1C)C(C)C(=O)OC (stereo not given)
Potency [1]: inactive | Potency [2]: inactive | Potency [3]: inactive | Potency [4]: inactive | Potency [5]: inactive | Potency [6]: inactive | Potency [7]: inactive | Potency [8]: inactive | Potency [9]: inactive | Potency [10]: inactive

CNC
Potency [1]: inactive | Potency [2]: inactive | Potency [3]: inactive | Potency [4]: inactive | Potency [5]: inactive | Potency [6]: inactive | Potency [7]: inactive | Potency [8]: inactive | Potency [9]: inactive | Potency [10]: inactive

CCCC[N+]1(C)CCCC1
Potency [1]: inactive | Potency [2]: inactive | Potency [3]: inactive | Potency [4]: inactive | Potency [7]: inactive | Potency [8]: inactive | Potency [9]: inactive | Potency [10]: inactive

O=C(O)CCl
Potency [1]: inactive | Potency [2]: inactive | Potency [3]: inactive | Potency [4]: inactive | Potency [5]: inactive | Potency [6]: inactive | Potency [7]: inactive | Potency [8]: inactive | Potency [10]: inactive

Nc1ccc(Cl)cc1
Potency [1]: inactive | Potency [2]: inactive | Potency [3]: inactive | Potency [4]: inactive | Potency [5]: inactive | Potency [6]: inactive | Potency [7]: inactive | Potency [8]: inactive | Potency [10]: inactive

CCCCCCCCCCCCOS(=O)(=O)O
Potency [1]: inactive and 27.3 µM (active) | Potency [2]: inactive | Potency [3]: inactive | Potency [4]: inactive | Potency [7]: inactive | Potency [8]: inactive | Potency [9]: inactive | Potency [10]: inactive

O=c1[nH]c(=O)n(Cl)c(=O)n1Cl
Potency [1]: inactive | Potency [2]: inactive | Potency [3]: inactive | Potency [4]: inactive | Potency [5]: inactive | Potency [6]: inactive | Potency [7]: inactive | Potency [8]: inactive | Potency [9]: inactive | Potency [10]: inactive

CCCn1cc[n+](C)c1
Potency [1]: inactive | Potency [2]: inactive | Potency [3]: inactive | Potency [4]: inactive | Potency [5]: inactive | Potency [6]: inactive | Potency [7]: inactive | Potency [8]: inactive | Potency [10]: inactive

O=[N+]([O-])c1ccccc1O
Potency [1]: inactive | Potency [2]: inactive | Potency [3]: inactive | Potency [4]: inactive | Potency [5]: inactive | Potency [6]: inactive | Potency [7]: inactive | Potency [8]: inactive | Potency [9]: inactive | Potency [10]: inactive

C1CCC(NC2CCCCC2)CC1
Potency [1]: inactive | Potency [2]: inactive | Potency [3]: inactive | Potency [4]: inactive | Potency [5]: inactive | Potency [6]: inactive | Potency [7]: inactive | Potency [8]: inactive | Potency [10]: inactive

COc1ccccc1N
Potency [1]: inactive | Potency [2]: inactive | Potency [3]: inactive | Potency [4]: inactive | Potency [5]: inactive | Potency [6]: inactive | Potency [7]: inactive | Potency [8]: inactive | Potency [10]: inactive

Oc1ccccc1-c1ccccc1
Potency [1]: inactive | Potency [2]: inactive | Potency [3]: inactive | Potency [4]: inactive | Potency [5]: inactive | Potency [6]: inactive | Potency [7]: inactive | Potency [8]: inactive | Potency [10]: inactive

O=C(O)C(Cl)Cl
Potency [1]: inactive | Potency [2]: inactive | Potency [3]: inactive | Potency [4]: inactive | Potency [5]: inactive | Potency [6]: inactive | Potency [7]: inactive | Potency [8]: inactive | Potency [9]: inactive | Potency [10]: inactive
